We go through 59 molecules from PubChem BioAssay AID761 (NMMLSC, 2007).

Among all 190,000 compounds or so, about 400 (0.21%) were called active. Not shown: some 2% with an inconclusive outcome. The full list was thinned out, with actives kept by preference. Values without a mark were called inactive.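 The calls were made as follows: active = percent activity GTP binding at least 20 points away from the 100% baseline, either down as inhibitor or up as activator; inconclusive = compound flagged as likely green fluorescent from well-wide comparison; inactive = the rest.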

Cell division control protein 42 homolog (Homo sapiens), sequence (P60953 whole entry, looked up): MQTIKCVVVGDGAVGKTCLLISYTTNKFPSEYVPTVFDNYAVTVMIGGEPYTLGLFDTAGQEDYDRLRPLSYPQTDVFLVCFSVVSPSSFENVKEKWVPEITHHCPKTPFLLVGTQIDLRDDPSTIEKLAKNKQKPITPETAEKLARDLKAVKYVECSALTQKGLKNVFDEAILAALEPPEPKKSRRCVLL

This assay has as its target Cell division control protein 42 homolog (Homo sapiens) (UniProt P60953). The assay is described as follows: modulators of GTP binding to wildtype Cdc42, primary screen, biochemical, multiplex bead flow cytometry, Bodipy-GTP (AID 761).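 Also: median bead fluorescence of bound Bodipy-FL-GTP at 100 nM; 0% = excess unlabeled GTP control and 100% = no compound control; below 100% means less GTP binding so inhibitor and above means activator.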 To be noted: GST-Cdc42 beads, at 10 µM, actives lie on both sides. Background: A flow cytometer gives signals particle by particle.
Consider `COc1ccc(CN2CCCC(CNC(=O)c3ccc(F)cc3)C2)cc1OC` (centres undefined), for which the percent activity (GTP binding) is 97%.

With `CCOC(=O)C(NC(C)=O)C(=O)Nc1ccc(OC)cc1` (centres undefined), the percent activity (GTP binding) was 93%.

For the molecule `COc1ccc(Cl)cc1NC(=O)NC(C)C(C)(C)C` (centres undefined), the percent activity (GTP binding) is 101%.

As to `CCOc1cc(N2CCOCC2)c(OCC)cc1NC(=O)c1ccc(C)s1`, the percent activity (GTP binding) was 94%.

As to `Cc1ccccc1OCCOc1ccc([N+](=O)[O-])cc1/C=N/n1cnnc1`, the percent activity (GTP binding) is 95%.

With `CCOC(=O)c1ccc(N/C(=N/S(=O)(=O)c2ccccc2)c2ccccc2)cc1`, the percent activity (GTP binding) is 98%.

In the case of `CC(=O)c1ccc(NC(=O)CSC(=S)N2CCCC2)cc1`, the percent activity (GTP binding) was 97%.

In the case of `O=C(/C=C/c1ccc(Cl)cc1)Nc1ccc(S(=O)(=O)Nc2ncccn2)cc1`, the percent activity (GTP binding) is 98%.

Regarding `Cc1cc2c(c(=O)n1Cc1ccco1)C(c1ccccc1)C(C#N)=C(N)O2` (centres undefined), the percent activity (GTP binding) is 103%.

As for `S=C(Nc1cccc(Br)c1)N1CCn2cccc2C1c1cccnc1` (centres undefined), the percent activity (GTP binding) was 96%.

Take `CN1CCN(c2nc(Nc3ccc(O)cc3)nc3ccccc23)CC1`: the percent activity (GTP binding) is 95%.

For `Cc1ccc([N+](=O)[O-])c(OCCCNCC(C)O)c1` (centres undefined), the percent activity (GTP binding) was 103%.

`COc1ccc(C(=O)Nc2ccc(NC(=O)C(C)C)nc2)cc1`: the percent activity (GTP binding) is 93%.

For the molecule `O=C(COC(=O)C1CCCCC1)Nc1ccc([N+](=O)[O-])cc1`, the percent activity (GTP binding) was 96%.

`O=C(COc1cc(Cl)c(Cl)cc1Cl)NCCc1ccccn1`: the percent activity (GTP binding) was 94%.

As to `NC(N)=Nc1nc2ccc(Br)cc2c(=O)[nH]1`, the percent activity (GTP binding) is 93%.

Consider `CC(=O)Nc1ccc(NC(=O)CSc2nnc(COc3ccccc3C)n2CC2CCCO2)cc1` (centres undefined), for which the percent activity (GTP binding) was 99%.

Consider `CC(=O)N/N=C/c1cc2c(cc1[N+](=O)[O-])OCO2`, for which the percent activity (GTP binding) is 97%.

As to `CSc1nsc(SC)c1NC(=O)OC1CCCCC1`, the percent activity (GTP binding) was 35% (active).

As to `Cc1nc(S(=O)(=O)c2ccc(Br)cc2)nc2c1CCC2`, the percent activity (GTP binding) was 94%.

In the case of `CCCCn1c(=O)c(C(C)=O)c(O)c2ccccc21`, the percent activity (GTP binding) was 96%.

As to `CC(=O)NCCc1nc2cc(NC(=O)c3ccccc3)ccc2n1C`, the percent activity (GTP binding) was 102%.

As for `OC1CCCN(c2ncnc3c2nnn3Cc2c(F)cccc2Cl)C1` (centres undefined), the percent activity (GTP binding) was 94%.

As for `O=C(CSc1ccccc1)Nc1ccc(C(=O)Nc2cccc(O)c2)cc1`, the percent activity (GTP binding) is 77% (active).

Turning to `CCN1CC(CN(C)Cc2nc(-c3ccc(Cl)cc3)no2)CC1=O` (centres undefined), the percent activity (GTP binding) is 101%.

As for `C=CCc1ccc(OCC(O)CN2CCN(Cc3ccccc3)CC2)c(OC)c1` (centres undefined), the percent activity (GTP binding) was 94%.

With `COc1ccccc1CNC(=O)c1cc(=O)c2ccccc2o1`, the percent activity (GTP binding) was 96%.

In the case of `NS(=O)(=O)c1ccc(NC(=O)/C=C/c2ccccc2Cl)cc1`, the percent activity (GTP binding) was 97%.

As for `COC(=O)C1=CN(Cc2ccc(OC)c(OC)c2)C=C(C(=O)OC)C1c1cccs1`, the percent activity (GTP binding) was 99%.

Consider `CCC(C)(C)NC(=O)C(c1cccc(OC)c1OC)N(CC(C)C)C(=O)CCC(=O)Nc1cc(C)on1` (centres undefined), for which the percent activity (GTP binding) was 99%.

As to `O=C(O)/C=C/c1cn(Cc2ccccc2)nc1-c1cccs1`, the percent activity (GTP binding) is 135% [activator] (active).

For `Cn1cnnc1Sc1ccc(S(C)(=O)=O)cc1[N+](=O)[O-]`, the percent activity (GTP binding) was 99%.

As to `COCCN(CCOC)S(=O)(=O)c1ccc(C(=O)Nc2nc3c(s2)CCc2ccccc2-3)cc1`, the percent activity (GTP binding) is 107%.

Take `COc1ccccc1CN(C)c1nnnn1-c1ccccc1`: the percent activity (GTP binding) was 102%.

`COc1cccc(NC(=O)CC2C(=O)NCCN2C(=S)Nc2ccc(F)cc2)c1` (centres undefined): the percent activity (GTP binding) was 97%.

As to `CCC(c1nnnn1C1CCCC1)N(Cc1cccs1)Cc1cc2cccc(C)c2[nH]c1=O` (centres undefined), the percent activity (GTP binding) is 103%.

As for `CCOC(=O)C(CC)/C(C)=N\NC(=O)c1cccc(C)c1` (centres undefined), the percent activity (GTP binding) was 92%.

Turning to `Nc1nc(SCC(=O)N2CCN(S(=O)(=O)c3ccc(Cl)cc3)CC2)n[nH]1`, the percent activity (GTP binding) was 100%.

As for `CC(=O)Nc1nc(N(C)C)nc(N(C)C)n1`, the percent activity (GTP binding) is 97%.

As to `CC(C)NC(=S)NN=C1CCCCCCCCCCC1`, the percent activity (GTP binding) is 93%.

On to `COc1ccc(C)cc1NC(=O)Nc1ccccc1SC`, for which the percent activity (GTP binding) was 98%.

For `O=C(N/N=C/c1ccco1)c1ccc(C(=O)N/N=C/c2ccco2)o1`, the percent activity (GTP binding) is 84%.

As to `O=C(NCC(O)c1ccc([N+](=O)[O-])cc1)C1CCCCC1` (centres undefined), the percent activity (GTP binding) is 97%.

`COCCN(Cc1nc(-c2ccc(C(F)(F)F)cc2)no1)C(C)C`: the percent activity (GTP binding) was 94%.

Consider `COc1c(F)c(F)c(C(=O)O)c(Nc2ccccc2C)c1F`, for which the percent activity (GTP binding) was 100%.

On to `O=C(O)/C=C/c1cn(-c2ccccc2)nc1-c1cccs1`, for which the percent activity (GTP binding) was 93%.

As for `C=CCO/N=C/C1=C(O)C(C(=O)OC)C(C)(C)CC1=O` (centres undefined), the percent activity (GTP binding) is 108%.

Regarding `CCCCN(C(=O)COc1ccc(NC(C)=O)cc1)C1CCS(=O)(=O)C1` (centres undefined), the percent activity (GTP binding) is 96%.

With `CCOC(=O)N1CCN(CC(=O)Nc2ccc(F)cc2)CC1`, the percent activity (GTP binding) was 96%.

For `Cc1nccc(-c2ccc(-n3c(C)ccc3C)cc2)n1`, the percent activity (GTP binding) is 93%.

Take `O=C(/C=C/c1ccccc1)Oc1coc(CSc2ncccn2)cc1=O`: the percent activity (GTP binding) was 91%.

`Cc1nc([N+](=O)[O-])cn1CC(=O)Nc1ccc2c(c1)OCO2`: the percent activity (GTP binding) is 94%.

Consider `CC1(C)C(c2cccs2)=[N+]([O-])C2(CCCCC2=O)N1O` (centres undefined), for which the percent activity (GTP binding) was 99%.

Consider `CC(=O)N1CCc2cc(Br)cc(S(=O)(=O)CCC(=O)Nc3c(C)n(C)n(-c4ccccc4)c3=O)c21`, for which the percent activity (GTP binding) is 100%.

In the case of `O=C(C1CCCO1)N1CCN(C(=S)NC2CC2)CC1` (centres undefined), the percent activity (GTP binding) was 98%.

In the case of `COc1ccc(C(C)=O)cc1CSc1nc2nc(C)cc(C)n2n1`, the percent activity (GTP binding) is 96%.

Turning to `O=C(O)Cc1sc(-c2ccccc2)nc1-c1cccs1`, the percent activity (GTP binding) is 92%.

Take `CC(=O)c1ccc(NC(=O)C(C)N(C)CC(=O)Nc2ccccc2Cl)cc1` (centres undefined): the percent activity (GTP binding) was 98%.

`CCCC(C)C(=O)NCc1ccncc1` (centres undefined): the percent activity (GTP binding) was 98%.
